Screening results from PubChem BioAssay.
TGFb SMAD3 inh: TGF-b pathway inhibition; HepG2 CAGA-GFP TGF-b/SMAD3 reporter, GFP fluorescence, 18 h; TGF-beta stimulated, 500 pg/mL final; Potency, µM (series often up to 46.1 µM), inactives show at the highest dose activity, negative = inhibition, actives largely listed as inhibitors; 410,000 tested, 1.2% active; also: potency is read from the fitted curve at half-maximal effect; % is scaled to controls: 0 for no effect and ±100 for the full control effect; nearly all actives have a fitted effect of over 65% in size
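Read-out: total well GFP (ex488/em500-530) summed from mean per-cell fluorescence. Cells: HEPG2 CAGA-GFP, 1% FBS DMEM, 18 h at 37 degrees C with 500 pg/mL final TGF-beta. Unstimulated wells served as the full-inhibition control; stimulated DMSO wells = 0%.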
IL1B secr inh: inflammasome signaling inhibition, IL-1 beta readout; 360,000 tested, 4.7% active; activity change, % at 57.5 µM; THP-1 LPS/ATP IL-1B secretion, AlphaLISA, 16 h; active compounds read low; in the data active = activity change below about -50%; inconclusive = mostly about -30% to -49%; also: % is scaled to controls: 0 for no effect and ±100 for the full control effect
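Secreted IL-1B measured by AlphaLISA bead assay after 16 h compound exposure of THP-1 cells; compounds (final up to 57.5 uM) added 1 h before LPS (250 ng/mL) and ATP (1.25 mM) stimulation; lower signal means less secretion.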
HepG2 viability: kills HepG2 cells in TGF-b inhibitor counter-screen; AID 588856; 410,000 tested, 0.76% active; Potency, µM (series often up to 46.1 µM), for inactives: top-dose activity change, negative = cytotoxicity, hits mostly cytotoxic; HepG2 CAGA-GFP viability, ATP luminescence, 18 h; also: potency is read from the fitted curve at half-maximal effect
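HepG2 CAGA-GFP cells (1000/well, DMEM with 1% FBS) received compound, then TGF-beta at 500 pg/mL final, and were incubated 18 hours at 37 degrees C. Viability was read by CellTiter-Glo luminescence. Media-only wells were set as complete cell-killing and DMSO as no toxicity.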
TDP1 cell CPT: DT40-hTDP1 cell growth loss with CPT. chicken DT40 Tdp1-/-;hTDP1 cells + 20 nM CPT, ATP luminescence, 48 h. Potency, µM (series often up to 46.2 µM), for the others: at the top dose activity change, negative = growth inhibition, actives largely listed as inhibitors. 420,000 tested, 12% active. AID 686979; also: potency is read from the fitted curve at half-maximal effect; % is scaled to controls: 0 for no effect and ±100 for the full control effect; nearly all actives have a fitted effect of over 55% in size
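Chicken DT40 Tdp1-/- cells complemented with human TDP1, 400 cells/well, exposed to compounds plus 20 nM camptothecin for at least 48 h at 37 C; viability read as ATP content by CellTiter-Glo luminescence.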
TDP1 inh: inhibitors of human tyrosyl-DNA phosphodiesterase TDP1; Potency, µM (highest dose often 130 µM), without a hit: at the top dose activity change, negative = inhibition, most hits filed as inhibitors; AID 485290; recombinant TDP1, AlphaScreen DNA substrate cleavage; Q9NUW8; 350,000 tested, 0.28% active; also: potency is read from the fitted curve at half-maximal effect; % is scaled to controls: 0 for no effect and ±100 for the full control effect; nearly all actives have a fitted effect of over 40% in size
Target sequence (Q9NUW8 whole entry, looked up): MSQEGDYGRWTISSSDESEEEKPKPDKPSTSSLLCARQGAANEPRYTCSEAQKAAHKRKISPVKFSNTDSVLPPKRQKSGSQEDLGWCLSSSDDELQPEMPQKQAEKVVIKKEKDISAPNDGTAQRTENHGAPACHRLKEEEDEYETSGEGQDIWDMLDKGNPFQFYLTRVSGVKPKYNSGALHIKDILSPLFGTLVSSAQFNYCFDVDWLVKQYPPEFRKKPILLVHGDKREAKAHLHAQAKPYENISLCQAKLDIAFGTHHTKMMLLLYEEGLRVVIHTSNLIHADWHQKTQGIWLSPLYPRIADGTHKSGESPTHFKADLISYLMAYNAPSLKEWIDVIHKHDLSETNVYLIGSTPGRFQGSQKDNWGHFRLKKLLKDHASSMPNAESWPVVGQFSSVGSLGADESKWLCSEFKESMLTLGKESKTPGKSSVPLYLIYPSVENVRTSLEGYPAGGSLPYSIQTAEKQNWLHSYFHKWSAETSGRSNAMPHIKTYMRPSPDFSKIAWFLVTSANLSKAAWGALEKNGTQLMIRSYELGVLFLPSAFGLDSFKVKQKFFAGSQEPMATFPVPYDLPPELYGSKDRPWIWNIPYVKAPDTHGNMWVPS
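Steps: enzyme plus compound, 15 min RT; add biotin/phosphotyrosine-FITC oligonucleotide (15 nM final), react 5 min; add donor/acceptor beads (10 ug/ml final), 10 min; read AlphaScreen. Tdp1 at 1 nM final.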
DT40 TDP1 no CPT: qHTS for Inhibitors of human tyrosyl-DNA phosphodiesterase 1 (TDP1): qHTS in cells in absence of CPT; DT40 Tdp1-/- hTDP1 cells, no CPT, ATP luminescence, 48 h; Potency, µM (doses to about 46.2 µM), without a hit: top-dose activity change, negative = growth inhibition, usual class: inhibitors; 420,000 tested, 15% active; AID 686978, 2013; also: potency is read from the fitted curve at half-maximal effect; % is scaled to controls: 0 for no effect and ±100 for the full control effect; nearly all actives have a fitted effect of over 55% in size
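A cellular qHTS used chicken DT40 cells lacking endogenous Tdp1 but carrying stably transfected human TDP1. Compounds were applied without camptothecin, and cell growth kinetics were judged by ATP-dependent luminescence after ≥48 hr.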
Numbers without * were called inactive; ? = inconclusive; . = no result shown; [ ] = remark or other dose. Rows were chosen to be rich in hits. Some 19% of all compounds tested hit in one or more screens of this group. Unless noted, calls follow the shape of the dose curve; as a rule, active = well fitted curve in the direction sought with a large enough effect; inconclusive = small, poorly fitted or top-dose-only effect, or another doubt; inactive = no such curve, though single readings can be large; an effect the other way counts as inactive or inconclusive.

SMILES | TGFb SMAD3 inh | IL1B secr inh | HepG2 viability | TDP1 cell CPT | TDP1 inh | DT40 TDP1 no CPT
CCCCc1nc2ccccc2n2c(-c3ccc(OC)cc3)c3c(=O)n(C)c(=O)n(C)c3c12 | 2% | . | -2% | ? | 1% | 18µM*
COCCCNC(=O)Cn1c(=O)n(-c2cccc(C)c2)c(=O)c2c3c(sc21)CN(C(C)=O)CC3 | 18% | . | 2% | 10% | -1% | 9%
COC(=O)c1cc(NC(=O)Cn2nc(-c3ccc(C)c(C)c3)ccc2=O)cc(C(=O)OC)c1 | 2% | . | 0% | 4% | 3% | -5%
Cc1cccc(CNC(=O)c2cnc3sc(N4CCOCC4)nn3c2=O)c1 | -19% | . | -15% | -11% | 1% | -20%
CCOC(=O)N1CCC(NC(=O)c2cnn(-c3ccc(C)cc3)c2C2CCN(C(=O)OC(C)(C)C)CC2)CC1 | 0% | . | 0% | 21µM* | 3% | ?
Cc1cc(C)c(C)c(S(=O)(=O)N2CCC(C(=O)OCC(=O)NC3CCS(=O)(=O)C3)CC2)c1C (centres undefined) | 2% | 17 | 2% | -4% | 0% | 2%
CC(=NNC(=S)N1CC2CCC(CC2)C1)c1cccc(C)n1 | ? | -110* | -48% | 0.01µM* | . | 0.021µM*
COc1ccc(N2CCN(C(=O)NC34CC5CC(CC(C5)C3)C4)CC2)cc1 | 38% | 39 | -7% | ? | 5% | 23µM*
Cc1ccccc1NC(=O)COc1ccccc1C | 5% | -3 | 39% | 0% | 2% | 7%
CC(OC(=O)c1cc(S(=O)(=O)N2CCOCC2)ccc1F)C(=O)NCc1ccc2c(c1)OCO2 (centres undefined) | 4% | -10 | 1% | 9% | 2% | 0%
COc1ccc(C(=O)c2cnc3ccc(C)cc3c2S(=O)(=O)c2ccccc2)cc1 | 10% | . | -14% | 16µM* | 5% | 18µM*
Cc1ccc(CC(=O)Nc2ccc3c(c2)N(C)C(=O)c2ccccc2S3)cc1 | -28% | . | -6% | ? | -4% | ?
CCC1CN(C(=O)Nc2ccc(Br)cc2F)c2ccccc2S1 (centres undefined) | 0% | . | -6% | -19% | 5% | ?
CC1CCN(S(=O)(=O)c2ccc3c(c2)N(CC(=O)NC(C)(C)C)C(=O)CS3)CC1 | -6% | . | -3% | -20% | 2% | -19%
CC(=O)c1cc(-c2ccc(F)cc2)n(CCC(=O)Nc2nc3c(C)cccc3s2)c1C | 0% | . | -22% | ? | -2% | 13µM*
O=C(Nc1nnc(-c2ccco2)o1)c1ccc(S(=O)(=O)N2CCCC2)cc1 | -20% | 50 | -48% | ? | 8% | ?
O=C(NCCCOc1cccc(CN2CCCCC2)c1)c1ccc(Cl)c(Cl)c1 | 1% | ? | -32% | 18µM* | -5% | 13µM*
O=C(Nc1ccccc1C(=O)O)C1=NN=CC1 | -1% | 7 | 5% | -4% | . | -2%
Cc1ccc2c(c1)-c1c(cnn1CC(=O)N1CCN(c3cccc(C(F)(F)F)c3)CC1)CO2 | 3% | . | -4% | ? | 2% | ?
O=c1ccc2c(ccc3ncccc32)o1 | -11% | ? | -12% | -17% | . | 12µM*
Cc1ccc(NC(=O)c2c(C)oc3ccc(O)c(CN(C)Cc4ccccc4)c23)c(C)c1 | . | . | -22% | 16µM* | 1% | 15µM*
NC(c1csc(Nc2cc(NCc3ccco3)ncn2)n1)c1ccccc1Cl (centres undefined) | ? | -79* | -45% | 21µM* | . | 15µM*
CN(CC(=O)Nc1ccc(Cl)c(C(F)(F)F)c1)C(=O)CCN1C(=O)C2CCCCC2C1=O (centres undefined) | 3% | 1 | -6% | 23µM* | . | 23µM*
